Data as given in the supplement of paper PMC10849652.
Of roughly 8,800 targets only a part is listed; those with a hit were picked by preference. About 0.5% of all pairs of compound and target were hits.

Legend:
Test in all cases: log2 fold change, soluble protein after heating vs DMSO (PISA); higher = thermal stabilisation; K562 lysate, 10 uM; active = over 0.2 and 3.5 SD of the protein, either way, in both replicates (recomputed)
erlotinib = compound: C#Cc1cccc(Nc2ncnc3cc(OCCOC)c(OCCOC)cc23)c1 [erlotinib]
Outline: (§1)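 Quantification was by TMTpro 16plex LC-MS/MS with equalised channel sums, applied to the supernatant after 21,000xg for 90 min. Samples were crude K562 extract at 1 mg/mL protein in PBS pH 7.4 with 1 mM MgCl2, treated with 10 μM compound for 30 min, heated for 3 min across 48°C-58°C, pooled and brought to 0.5% NP-40 at 4°C. Values are log-two fold changes in thermal stability relative to solvent controls, from duplicates.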

[1] = compound: C/C(=N\NC(=O)C1=CC(=CC=C1)S(=O)(=O)N2CCOCC2)/C3=C(C=CC(=C3)Cl)O
Outline: as §1

[2] = compound: C1=CC(=CC=C1C2=NC3=C(N2)C=C(C=C3)C(=O)N)OC4=CC=C(C=C4)Cl
Outline: as §1

[3] = compound: C1=CC2=C(C=CC(=C2)/C=C\3/C(=O)NC(=NCC4=CC=CS4)S3)N=C1
Outline: as §1

[4] = compound: C1=CC2=NC=CN=C2C=C1/C=C/3\C(=O)NC(=O)S3
Outline: as §1

[5] = compound: C1=CC=C(C=C1)C2=NC(=C(N2)C3=CC=NC=C3)C4=CC(=C(C=C4)Cl)O
Outline: as §1

[6] = compound: C1=CC=C2C(=C1)C3=NNC4=CC=CC(=C43)C2=O
Outline: as §1

[7] = compound: C1CCN(C1)C(=O)NC2=CC=CC(=C2)NC3=NC=C(C(=N3)NCCC4=CN=CN4)Br
Outline: as §1

[8] = compound: C1CN(CCC1(CC2=CC=C(C=C2)Cl)N)C3=NC=NC4=C3C=CN4
Outline: as §1

IRAK-1-4 Inhibitor I = compound: C1COCCN1CCN2C3=CC=CC=C3N=C2NC(=O)C4=CC(=CC=C4)[N+](=O)[O-] [IRAK-1-4 Inhibitor I]
Outline: as §1

ibrutinib = compound: C=CC(=O)N1CCC[C@@H](n2nc(-c3ccc(Oc4ccccc4)cc3)c3c(N)ncnc32)C1 [ibrutinib]
Outline: as §1

[9] = compound: CC(=O)c1cnc2ccc(-c3cc(Cl)c(O)c(Cl)c3)nc2c1N[C@H]1CC[C@H](CN(C)C)CC1
Outline: as §1

ralimetinib = compound: CC(C)(C)Cn1c(N)nc2ccc(-c3[nH]c(C(C)(C)C)nc3-c3ccc(F)cc3)nc21 [ralimetinib]
Outline: as §1

[10] = compound: CC(C)(O)CC(=O)NCCn1ccc2ncnc(Nc3ccc(Oc4cccc(C(F)(F)F)c4)c(Cl)c3)c21
Outline: as §1

[11] = compound: CC(C)C1=C2N=C(C=C(N2N=C1)NCC3=CC=CC=C3)NCCCCCCN
Outline: as §1

[12] = compound: CC1=C(C(CC(=O)N1)C2=CC=C(C=C2)C(F)(F)F)C(=O)NC3=C(C=C4C(=C3)C=NN4)F
Outline: as §1

[13] = compound: CC1=C(C2=C(C=C1)C(=O)C3=CC=CC=C3N2CCCN)C
Outline: as §1

[14] = compound: CC1=C(C=C(C=C1)NC(=O)C2=CC(=CC=C2)C(C)(C)C#N)NC3=CC4=C(C=C3)N=CN(C4=O)C
Outline: as §1

[15] = compound: CC1=C(C=C(C=C1)NC(=O)C2=CC(=CC=C2)N(C)C)NC(=O)C3=CC=C(C=C3)O
Outline: as §1

[16] = compound: CC1=CC=C(C=C1)SC2=C3C=C(SC3=CN=C2)C(=O)N
Outline: as §1

Measured: log2 fold change

GRK6 isoform 2 (UniProt P43250)
Chain of UniProt P43250 (P43250 whole entry, looked up): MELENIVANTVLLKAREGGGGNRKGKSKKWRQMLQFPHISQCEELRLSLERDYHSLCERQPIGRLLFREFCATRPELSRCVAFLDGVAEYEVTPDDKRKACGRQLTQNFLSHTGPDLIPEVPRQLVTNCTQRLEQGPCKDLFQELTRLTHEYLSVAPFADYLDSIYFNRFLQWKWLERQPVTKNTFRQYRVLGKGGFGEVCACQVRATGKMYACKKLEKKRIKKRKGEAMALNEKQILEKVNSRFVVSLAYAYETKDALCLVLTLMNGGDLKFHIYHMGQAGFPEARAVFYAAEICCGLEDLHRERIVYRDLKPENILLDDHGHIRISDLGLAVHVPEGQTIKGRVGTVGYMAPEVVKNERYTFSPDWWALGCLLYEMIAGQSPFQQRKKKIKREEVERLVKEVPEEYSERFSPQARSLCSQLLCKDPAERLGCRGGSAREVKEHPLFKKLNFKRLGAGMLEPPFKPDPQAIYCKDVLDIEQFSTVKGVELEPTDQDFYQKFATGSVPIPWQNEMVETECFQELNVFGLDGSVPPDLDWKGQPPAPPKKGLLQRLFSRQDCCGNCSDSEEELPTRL
inactive: erlotinib -0.014 | [1] -0.126 | [2] 0.015 | [3] -0.009 | [4] -0.046 | [5] -0.063 | [6] 0.284 | [7] -0.161 | [8] 0.108 | IRAK-1-4 Inhibitor I 0.053 | ibrutinib 0.083 | [9] 0.04 | ralimetinib -0.073 | [10] -0.068 | [11] -0.036 | [12] 0.021 | [13] -0.092 | [14] 0.048 | [15] -0.049 | [16] -0.005

ITPKA (UniProt P23677)
Chain of UniProt P23677 (P23677 whole entry, looked up): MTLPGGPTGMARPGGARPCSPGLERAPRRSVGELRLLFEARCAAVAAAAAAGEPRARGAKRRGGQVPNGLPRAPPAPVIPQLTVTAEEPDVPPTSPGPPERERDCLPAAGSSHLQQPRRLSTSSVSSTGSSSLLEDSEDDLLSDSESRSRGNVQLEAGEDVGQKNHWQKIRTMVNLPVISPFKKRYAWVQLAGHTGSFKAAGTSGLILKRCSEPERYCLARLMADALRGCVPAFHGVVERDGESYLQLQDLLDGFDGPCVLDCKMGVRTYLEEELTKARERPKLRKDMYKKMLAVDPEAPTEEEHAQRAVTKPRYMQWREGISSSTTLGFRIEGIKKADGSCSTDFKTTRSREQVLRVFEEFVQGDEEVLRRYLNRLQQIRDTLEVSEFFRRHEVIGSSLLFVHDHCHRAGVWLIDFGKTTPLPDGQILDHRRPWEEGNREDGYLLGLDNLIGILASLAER
inactive: erlotinib 0.021 | [1] -0.042 | [2] 0.041 | [3] 0.043 | [4] 0.006 | [5] 0.046 | [6] 0.006 | [7] -0.07 | [8] 0.011 | IRAK-1-4 Inhibitor I -0.013 | ibrutinib 0.043 | [9] -0.009 | ralimetinib 0.007 | [10] -0.044 | [11] 0.011 | [12] 0.023 | [13] 0.002 | [14] -0.012 | [15] 0.022 | [16] 0.026

GSE1 (UniProt Q14687)
Chain of UniProt Q14687 (Q14687 whole entry, looked up): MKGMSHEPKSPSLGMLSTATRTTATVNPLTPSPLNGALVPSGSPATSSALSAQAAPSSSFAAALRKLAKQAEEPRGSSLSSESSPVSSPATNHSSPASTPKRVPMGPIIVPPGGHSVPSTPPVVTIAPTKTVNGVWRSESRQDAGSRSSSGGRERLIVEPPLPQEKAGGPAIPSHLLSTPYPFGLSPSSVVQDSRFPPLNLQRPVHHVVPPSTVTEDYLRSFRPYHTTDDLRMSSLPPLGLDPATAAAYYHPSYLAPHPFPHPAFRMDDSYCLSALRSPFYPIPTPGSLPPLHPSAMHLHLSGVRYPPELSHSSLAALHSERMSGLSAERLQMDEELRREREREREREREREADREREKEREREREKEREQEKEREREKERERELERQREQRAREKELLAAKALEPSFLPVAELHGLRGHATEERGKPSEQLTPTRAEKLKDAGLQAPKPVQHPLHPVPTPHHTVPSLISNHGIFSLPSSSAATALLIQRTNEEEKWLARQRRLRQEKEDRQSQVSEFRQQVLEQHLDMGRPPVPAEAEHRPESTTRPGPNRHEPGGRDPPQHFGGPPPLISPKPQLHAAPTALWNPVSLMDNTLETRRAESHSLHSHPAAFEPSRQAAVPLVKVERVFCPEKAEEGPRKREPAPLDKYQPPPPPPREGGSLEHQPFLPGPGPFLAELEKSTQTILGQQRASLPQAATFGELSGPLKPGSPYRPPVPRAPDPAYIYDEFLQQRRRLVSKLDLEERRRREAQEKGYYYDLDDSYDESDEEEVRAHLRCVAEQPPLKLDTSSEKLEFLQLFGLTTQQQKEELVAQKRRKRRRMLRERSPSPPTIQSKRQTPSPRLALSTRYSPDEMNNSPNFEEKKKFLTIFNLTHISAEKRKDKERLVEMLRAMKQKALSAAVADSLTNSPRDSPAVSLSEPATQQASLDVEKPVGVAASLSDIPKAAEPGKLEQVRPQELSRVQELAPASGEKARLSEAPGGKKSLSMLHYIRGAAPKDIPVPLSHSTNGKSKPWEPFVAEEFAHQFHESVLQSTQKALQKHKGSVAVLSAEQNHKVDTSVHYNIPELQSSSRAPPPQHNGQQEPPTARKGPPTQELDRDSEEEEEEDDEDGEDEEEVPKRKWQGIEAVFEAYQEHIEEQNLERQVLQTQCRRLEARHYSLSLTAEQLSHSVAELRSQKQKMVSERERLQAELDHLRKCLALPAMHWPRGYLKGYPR
inactive: erlotinib 0.012 | [1] -0.022 | [2] 0.025 | [3] 0.003 | [4] -0.001 | [5] -0.013 | [6] -0.048 | [7] -0.032 | [8] -0.018 | IRAK-1-4 Inhibitor I -0.011 | ibrutinib 0.006 | [9] -0.021 | ralimetinib 0.015 | [10] -0.026 | [11] -0.004 | [12] -0.009 | [13] 0.008 | [14] -0.055 | [15] 0.035 | [16] -0.016

HAUS8 (UniProt Q9BT25)
Chain of UniProt Q9BT25 (Q9BT25 whole entry, looked up): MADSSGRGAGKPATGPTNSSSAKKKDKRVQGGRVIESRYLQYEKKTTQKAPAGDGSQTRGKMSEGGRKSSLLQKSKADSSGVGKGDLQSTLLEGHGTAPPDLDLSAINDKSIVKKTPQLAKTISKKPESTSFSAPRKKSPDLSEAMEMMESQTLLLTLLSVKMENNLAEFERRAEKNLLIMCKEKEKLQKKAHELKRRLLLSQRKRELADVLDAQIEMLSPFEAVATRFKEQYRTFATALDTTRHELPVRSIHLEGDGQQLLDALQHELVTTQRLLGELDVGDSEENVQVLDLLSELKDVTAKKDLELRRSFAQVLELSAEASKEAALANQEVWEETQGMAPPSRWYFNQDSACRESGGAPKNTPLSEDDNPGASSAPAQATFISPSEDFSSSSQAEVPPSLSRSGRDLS
inactive: erlotinib 0.007 | [1] -0.007 | [2] 0.007 | [3] 0.016 | [4] -0.06 | [5] -0.029 | [6] 0.142 | [7] 0.001 | [8] 0.062 | IRAK-1-4 Inhibitor I 0.015 | ibrutinib 0.049 | [9] -0.01 | ralimetinib 0.054 | [10] 0.011 | [11] -0.012 | [12] -0.044 | [13] -0.062 | [14] 0.003 | [15] 0.033 | [16] 0.036

GSK3A (UniProt P49840)
Chain of UniProt P49840 (P49840 whole entry, looked up): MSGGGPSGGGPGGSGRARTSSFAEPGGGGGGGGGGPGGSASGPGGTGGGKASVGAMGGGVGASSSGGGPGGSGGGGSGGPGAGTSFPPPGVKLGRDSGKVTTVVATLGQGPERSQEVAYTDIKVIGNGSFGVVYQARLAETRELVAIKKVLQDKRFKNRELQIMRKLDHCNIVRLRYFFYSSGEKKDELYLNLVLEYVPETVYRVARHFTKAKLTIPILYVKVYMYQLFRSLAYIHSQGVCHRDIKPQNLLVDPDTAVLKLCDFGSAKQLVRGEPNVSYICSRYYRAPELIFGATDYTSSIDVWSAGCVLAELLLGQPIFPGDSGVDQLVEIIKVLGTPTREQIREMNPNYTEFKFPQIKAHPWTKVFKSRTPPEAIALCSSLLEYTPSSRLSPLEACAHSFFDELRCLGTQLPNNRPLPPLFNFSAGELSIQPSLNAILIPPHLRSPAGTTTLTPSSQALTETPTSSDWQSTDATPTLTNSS
inactive: erlotinib -0.029 | [1] -0.103 | [2] -0.034 | [3] 0.069 | [4] 0.066 | [5] 0.295 | [6] 0.182 | [7] 0.163 | [8] 0.018 | IRAK-1-4 Inhibitor I -0.014 | ibrutinib -0.01 | [9] 0.146 | ralimetinib 0.022 | [10] -0.001 | [11] -0.045 | [12] -0.017 | [13] 0.01 | [14] -0.109 | [15] -0.007 | [16] 0.207

HDGFL2 isoform 2 (UniProt Q7Z4V5)
Chain of UniProt Q7Z4V5 (Q7Z4V5 whole entry, looked up): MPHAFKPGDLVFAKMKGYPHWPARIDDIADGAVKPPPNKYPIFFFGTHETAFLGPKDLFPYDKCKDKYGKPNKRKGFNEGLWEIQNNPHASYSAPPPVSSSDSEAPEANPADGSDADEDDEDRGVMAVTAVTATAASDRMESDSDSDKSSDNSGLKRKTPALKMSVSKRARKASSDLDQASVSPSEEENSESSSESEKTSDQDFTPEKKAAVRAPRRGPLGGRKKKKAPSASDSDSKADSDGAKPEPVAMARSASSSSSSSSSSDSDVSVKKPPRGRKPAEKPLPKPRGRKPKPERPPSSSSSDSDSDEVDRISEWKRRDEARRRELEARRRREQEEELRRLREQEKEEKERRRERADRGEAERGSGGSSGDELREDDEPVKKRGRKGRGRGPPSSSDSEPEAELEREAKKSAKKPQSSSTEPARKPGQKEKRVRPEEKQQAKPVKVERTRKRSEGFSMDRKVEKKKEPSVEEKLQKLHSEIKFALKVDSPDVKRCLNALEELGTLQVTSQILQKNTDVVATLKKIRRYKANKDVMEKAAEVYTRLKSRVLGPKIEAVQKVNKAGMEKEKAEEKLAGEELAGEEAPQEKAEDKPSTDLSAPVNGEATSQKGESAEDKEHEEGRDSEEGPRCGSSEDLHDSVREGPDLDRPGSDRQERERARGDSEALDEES
inactive: erlotinib -0.008 | [1] -0.028 | [2] 0.032 | [3] -0.008 | [4] -0.03 | [5] 0.027 | [6] 0.01 | [7] 0 | [8] 0.021 | IRAK-1-4 Inhibitor I 0 | ibrutinib -0.033 | [9] -0.002 | ralimetinib -0.01 | [10] -0.049 | [11] 0.011 | [12] -0.015 | [13] -0.026 | [14] 0.022 | [15] 0.021 | [16] -0.044

HACE1 (UniProt Q8IYU2)
Chain of UniProt Q8IYU2 (Q8IYU2 whole entry, looked up): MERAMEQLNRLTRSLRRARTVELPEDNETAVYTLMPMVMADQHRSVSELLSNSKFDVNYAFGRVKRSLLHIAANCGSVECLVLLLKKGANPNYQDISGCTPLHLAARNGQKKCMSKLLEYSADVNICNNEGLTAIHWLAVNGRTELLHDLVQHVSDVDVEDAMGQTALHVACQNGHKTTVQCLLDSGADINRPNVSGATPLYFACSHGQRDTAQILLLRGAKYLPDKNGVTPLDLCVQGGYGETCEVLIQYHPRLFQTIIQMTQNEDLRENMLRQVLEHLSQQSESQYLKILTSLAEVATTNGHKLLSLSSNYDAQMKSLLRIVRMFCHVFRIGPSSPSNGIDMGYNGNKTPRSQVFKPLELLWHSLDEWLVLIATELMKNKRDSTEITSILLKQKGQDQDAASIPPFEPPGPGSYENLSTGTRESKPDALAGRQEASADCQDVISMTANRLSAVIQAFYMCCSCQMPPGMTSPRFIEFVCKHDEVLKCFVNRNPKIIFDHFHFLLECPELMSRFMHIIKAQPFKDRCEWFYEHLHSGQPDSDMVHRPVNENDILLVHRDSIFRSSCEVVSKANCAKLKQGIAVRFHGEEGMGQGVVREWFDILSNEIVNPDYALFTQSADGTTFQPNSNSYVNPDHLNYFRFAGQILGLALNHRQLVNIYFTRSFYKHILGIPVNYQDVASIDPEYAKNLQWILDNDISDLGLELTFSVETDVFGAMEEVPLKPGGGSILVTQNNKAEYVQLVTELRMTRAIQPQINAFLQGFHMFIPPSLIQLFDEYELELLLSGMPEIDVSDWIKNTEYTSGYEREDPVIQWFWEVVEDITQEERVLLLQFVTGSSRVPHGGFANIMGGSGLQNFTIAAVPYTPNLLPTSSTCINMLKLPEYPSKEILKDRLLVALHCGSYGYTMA
inactive: erlotinib 0.033 | [1] 0.083 | [2] 0.106 | [3] -0.019 | [4] 0.017 | [5] -0.189 | [6] -0.174 | [7] -0.069 | [8] 0.055 | IRAK-1-4 Inhibitor I 0.032 | ibrutinib -0.034 | [9] -0.062 | ralimetinib 0 | [10] -0.056 | [11] 0.041 | [12] -0.042 | [13] -0.042 | [14] -0.07 | [15] 0.08 | [16] 0.01
